Results published in PubChem BioAssay (Tox21).
Inconclusive results are not listed. Unmarked numbers belong to inactive results. The source made the active and inactive calls. The call rests on the fitted dose curve.

Assay: qHTS assay to identify small molecule agonists of H2AX - cell viability counter screen (AID 1224847); further: nearly all actives have a fitted effect of over 30% in size; on activity change, negative = cytotoxicity: top concentration of the series differs between compounds
Conditions: CHO-K1 viability, CellTiter-Glo luminescence, 3 h; series mostly up to 154 µM; activity change, negative = cytotoxicity: at the top concentration
Description: National Center for Advancing Translational Sciences [NCATS]
NIH Chemical Genomics Center [NCGC]
U.S. Environmental Protection Agency [EPA]
National Institutes of Environmental Health Sciences [NIEHS]
National Toxicology Program [NTP]
U.S. Food and Drug Administration [FDA]
HTRF phospho-H2AX (Ser139) assay (Cisbio Bioassays, US) enables the quantitative detection of the histone variant H2AX when phosphorylated on serine 139. When double-stranded DNA breaks, either by ionizing radiation or endogenous physiological processes, H2AX becomes phosphorylated at Ser139. This phospho-Ser139 serves as a sensitive biomarker for the detection of such breaks, localizing the site of DNA repair. So, HTRF phospho-H2AX Ser139 is a pertinent assay to study genome stability, the cell cycle, DNA repair, and it serves as a biomarker for cancer, and to understand aging. Wild type CHO-K1 cells were used to identify the inducers of Phospho-H2AX Ser 139 from the Tox21 compound collections. Also cytotoxicity of the Tox21 10K compound library against the CHO-K1 cell line was tested by measuring the cell viability using CellTiter-Glo assay (Promega, Madison, WI).
Tox21 Assay Protocol Summary:
The CHO-K1 cells suspended in culture medium containing 10% FBS were dispensed at 1000 cells/ 3 ul/well in 1536-well white wall/solid bottom plates (Greiner Bio-One North America, NC) using a Multidrop Combi (Thermo Fisher Scientific Inc., Waltham, MA). After the assay plates were incubated at 37C overnight, 23 nl of compounds at 15 concentrations (from 5-48 columns) or positive control (from 1 to 4 columns) were transferred to the assay plates using a Pintool station (Wako, San Diego, CA) into each well resulting in a final DMSO concentration of 0.76%. After 3hr incubation at 37C, 3 uL/well CellTiter-Glo luminescent cell viability reagent (Promega Corporation, Madison, WI) was added using a Flying Reagent Dispenser (FRD) (Aurora Discovery, CA). After incubation at room temperature for 30 min, the luminescence intensity was read using a ViewLux plate reader (PerkinElmer, Waltham, MA).
On the % scale 0 is the no-effect control and ±100 the full control effect; potency means the concentration at half of the fitted maximal effect.

Row | SMILES | activity change, negative = cytotoxicity | Potency
1 | COc1nn(C(=O)NS(=O)(=O)c2ccccc2OC(F)(F)F)c(=O)n1C | 0.285% | –
2 | O=[Se]=O | -0.496% [at 70.9 µM] | –
3 | O=NN1CCNCC1 | -0.957% | –
4 | ClCc1cccc(Cl)c1 | 1.37% [at 70.9 µM] | –
5 | COC(=O)C(C)N(C(=O)Cc1ccccc1)c1c(C)cccc1C (stereo not given) | -6.79% | –
6 | O=[N+]([O-])c1ccccc1CCl | 2.74% | –
7 | O=S1(=O)OC(c2cc(Br)c(O)c(Br)c2)(c2cc(Br)c(O)c(Br)c2)c2ccccc21 | – | 8.23 µM (active)
8 | CN(N=O)c1ccc([N+](=O)[O-])cc1 | -7.53% | –
9 | C=CCN1CC[C@]23c4c5ccc(O)c4O[C@H]2C(=O)CC[C@@]3(O)[C@H]1C5 | 8.5% [at 70.9 µM] | –
10 | O=C(Nc1ccccc1)Nc1cnns1 | 3.02% | –
11 | CC[C@H]1C[C@H]2[C@@H]3CCC4=CC(=O)CC[C@@H]4[C@H]3CC[C@]2(C)[C@H]1O | -0.805% [at 70.9 µM] | –
12 | O=C1c2ccccc2C(=O)C1C(=O)C(c1ccccc1)c1ccccc1 | 0.755% [at 70.9 µM] | –
13 | O=C(O)c1ccccc1C(=O)Nc1cccc2ccccc12 | -2.24% | –
14 | c1cc2ccc3cccc4ccc(c1)c2c34 | -1.5% | –
15 | S=C=NCc1ccccc1 | 3.98% | –
16 | O=C(NCc1cccnc1)Nc1ccc([N+](=O)[O-])cc1 | 0.256% | –
17 | C[C@@H]1CC[C@H]2[C@@H](C)C(=O)O[C@@H]3O[C@@]4(C)CC[C@@H]1[C@]32OO4 | -2.16% [at 70.9 µM] | –
18 | CC(=O)CCC(C)=O | 0.872% | –
19 | CO/N=C(/C(=O)OC)c1ccccc1COc1ccccc1C | – | 2.84 µM (active)
20 | CC/C(=N\OC/C=C/Cl)C1=C(O)CC(C2CCOCC2)CC1=O (stereo not given) | 1.61% | –

Row | SMILES | activity change, negative = cytotoxicity | Potency
21 | BrCCCCBr | 1.78% | –
22 | O=C(CBr)OCc1ccccc1 | 0.0593% | –
23 | Clc1ccc(C2(Cn3cncn3)CC(Br)CO2)c(Cl)c1 (stereo not given) | – | 112 µM (active)
24 | C=CC(C)=O | 0.17% | –
25 | CO[C@@H]1[C@H](OC(=O)NC(=O)CCl)CC[C@]2(CO2)[C@H]1[C@@]1(C)O[C@@H]1CC=C(C)C | 2.72% [at 31.6 µM] | –
26 | N#CCC#N | 12% | –
27 | C=CC(=O)OC | 0.977% | –
28 | CC(O)(CS(=O)(=O)c1ccc(F)cc1)C(=O)Nc1ccc(C#N)c(C(F)(F)F)c1 (stereo not given) | – | 41.6 µM (active)
29 | CCCCN=C=O | -4.19% | –
30 | CC(C)N(C(=O)COc1nnc(C(F)(F)F)s1)c1ccc(F)cc1 | 0.724% | –
31 | C=CCCl | 0.497% | –
32 | NNC(=O)c1cccnc1 | -2.29% | –
33 | COc1cc(Cl)c(OC)cc1Cl | -5.26% | –
34 | c1ccc(CN2CCNCC2)cc1 | -2.94% [at 401 µM] | –
35 | COC(=O)C(Cl)C(=O)OC | 2.54% [at 70.9 µM] | –
36 | CO/C=C(/C(=O)OC)c1ccccc1COc1cccc(C(F)(F)F)n1 | – | 17.9 µM (active)
37 | Sc1ccccc1Cl | -2.82% [at 70.9 µM] | –
38 | CCOc1ccc(C(C)(C)COCc2cccc(Oc3ccccc3)c2)cc1 | -1.21% | –
39 | CCOS(C)(=O)=O | -2.22% | –
40 | Clc1cccc(SC2CCNCC2)n1 | -0.862% [at 70.9 µM] | –
